Laboratory results as given in PubChem BioAssay (NCI).
This is part of a sample that, as a whole, favours compounds with a hit. Of some 83,000 tested, about 20% had one in any assay.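 Each cell line was grown in a 96-well plate and treated with one concentration of compound for 48 hours. Values below 10 were considered active.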 Values without a mark were called inactive. The source made the active and inactive calls.

test system: UACC-257 melanoma; experiment: NCI-60 one-dose screen, 48 h (100 = growth as untreated, 0 = no growth, -100 = all killed); details: 10 µM unless noted

| SMILES | growth |
| --- | --- |
| CCOC(=O)c1c(Nc2ccccc2)nn2c(N)c(C#N)c(-c3ccccc3)nc12 | 111% |
| COC(=O)c1ccc(NC(=S)N2CCc3ccc([N+](=O)[O-])cc3C2)cc1O | 109% |
| CCCC(=O)NC(c1cccc(N(C)C)c1)c1cc(C)c2cccnc2c1O (centres undefined) | 90.6% |
| COc1cc(/C=C/C(=O)c2cc(OC)c(OC)c(OC)c2)ccc1Oc1nc(NCCO)nc(N2CCOCC2)n1 | 47.8% |
| CS(=O)(=O)c1ccc(-n2cc(/C=C/C(=O)c3ccc(NC(=O)CO[N+](=O)[O-])cc3)c(-c3ccc(Cl)cc3)n2)cc1 | 97.1% |
| Cc1cc2nc3c4cc(Cl)ccc4n(CC(=O)NCCN(C)C)c3nc2cc1C | 105% |
| Cc1cc2nc3c4cc(Cl)ccc4n(CC(=S)NCCN(C)C)c3nc2cc1C | -17.2% (active) |
| NS(=O)(=O)c1ccc(Nc2nc(SCC(=O)c3ccc(Cl)cc3)nc3ccccc23)cc1 | 102% |
| Clc1ccc2oc3c(NCCCN4CCOCC4)c4ccccc4nc3c2c1 | 50.5% |
| Cc1ccc(/C=C/c2nn3c(-c4ccco4)nnc3s2)cc1C | 99.2% |
| N=C1CC(=O)NN1C(=O)CSc1nc2sc3c(c2c(=O)n1-c1ccc(Cl)cc1)CCCC3 | 106% |
| O=C(NNc1nc2cc(F)ccc2n2c(CN3CC4(COC4)C3)ccc12)c1cnccn1 | -8.36% (active) |
| COc1cc2nc(-c3ccc(C)cc3)cc(OCCCNCC3CCCO3)c2cc1OC (centres undefined) | 17.8% |
| CS(=O)(=O)c1ccc(-c2nc3ccccn3c2C=Nc2ccc(Cl)cc2)cc1 | 88.4% |
| C#Cc1nc(C2=C(C)C(=O)/C(=N/OC(C)=O)C2)cs1 | 86.5% |
| CSCCC(C(=O)O)N1C(=O)/C(=C/c2ccc(O)c(O)c2)SC1=S (centres undefined) | 104% |
| CC(=NNc1ncnc2ccccc12)c1ccc(S(C)(=O)=O)cc1 | 108% |
| Nc1c(C(=O)c2ccc(Br)cc2)oc2nc(-c3cnccn3)cc(-c3cccs3)c12 | 103% |
| COc1cc(-c2nc3ccc(-c4nnc(SCC(=O)Nc5ccc(C(C)=O)cc5)o4)cc3[nH]2)cc(OC)c1OC | 105% |
| N#Cc1nc(-c2ccccc2)oc1S(N)(=O)=O | 78.3% |

| SMILES | growth |
| --- | --- |
| O=C(CN1C(=O)/C(=C/c2ccccc2)SC1=S)N1CCOCC1 | 95.8% |
| Nc1ncc(-c2ccc3ncnc(N4CCc5cc(F)c(Cl)cc54)c3c2)cc1CO | 9.34% (active) |
| Cc1ccc(C(=O)Nc2cccc(C(F)(F)F)c2)cc1Nc1nc(-c2cnccn2)nc2c1cnn2C | 26.1% |
| Clc1ccc2c(NCCCn3ccnc3)c3oc4ccc(Cl)cc4c3nc2c1 | 97.9% |
| CN(C)CCCNc1c2ccc(Cl)cc2nc2c1oc1ccc(Cl)cc12 | 94.5% |
| O=C(N/N=C/c1ccc[nH]1)c1[nH]c2ccc(Br)cc2c1-c1ccccc1 | 30.3% |
| C#Cc1nc(C2=C(C)/C(=N/OCc3ccccc3)CC2)cs1 | 84.4% |
| N#Cc1ccc(C(=O)CSc2nc(Nc3ccc(S(N)(=O)=O)cc3)c3ccccc3n2)cc1 | 101% |
| C=CCn1c(SCC(=O)c2ccccc2)nnc1-c1c[nH]c2ccccc12 | 97.9% |
| Cc1cc(=O)oc2cc(OCCCOc3ccc(/C=C/C(=O)Nc4ccc(Cl)cc4)cc3)ccc12 | 81.5% |
| O=C(c1ccc(Cl)cc1)C1[C@H](c2ccc(Cl)cc2)[C@@H](c2ccccc2)NC12C(=O)Nc1ccc(Br)cc12 (some centres undefined) | 57.7% |
| C[C@@H](Nc1c(C#N)cnc2ccc(-c3cnc(N)nc3)cc12)c1ccccc1 | 33.5% |
| CCN1C(=S)N(CC)C2C1NN=C1SC(c3ccccc3)=CC(=O)N12 (centres undefined) | 103% |
| CC(C)(O)c1cncc(-c2ccc3ncnc(N4CCc5cc(F)c(Cl)cc54)c3c2)c1 | 42.8% |
| CC(C)(C)Nc1nc2c(OCCc3ccccc3)cccn2c1-c1ccccc1Cl | 1.9% (active) |
| COc1ccc(/C=N/NC(=O)c2[nH]c3ccc(Br)cc3c2-c2ccccc2)s1 | 47% |
| OC1CCN(CCCOc2c3ccccc3nc3c2oc2ccc(Cl)cc23)CC1 | 23.6% |
| Cc1sc2c(c1C)c(=O)nc1c(-c3nc(-c4ccc(F)cc4)no3)n[nH]n12 | 105% |
| CC(C)(C)Nc1nc2c(OCCc3ccccc3)cccn2c1-c1cccc(F)c1 | 1.34% (active) |
